DT40 TDP1 no CPT: qHTS for Inhibitors of human tyrosyl-DNA phosphodiesterase 1 (TDP1): qHTS in cells in absence of CPT. AID 686978, 2013. Potency, µM (highest dose often 46.2 µM), without a hit: at the highest dose activity change, negative = growth inhibition, most hits filed as inhibitors. 15% of 420,000 active. DT40 Tdp1-/- hTDP1 cells, no CPT, ATP luminescence, 48 h; also: % is scaled to controls: 0 for no effect and ±100 for the full control effect; nearly all actives have a fitted effect of over 55% in size
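Seeded 400 DT40-hTDP1 cells/well (vehicle DMSO, no 20 nM CPT); pinned compounds; ≥48 hr at 37 °C; CellTiter-Glo luminescence as viability measure.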
TDP1 inh: inhibitors of human tyrosyl-DNA phosphodiesterase TDP1; Q9NUW8; recombinant TDP1, AlphaScreen DNA substrate cleavage; Potency, µM (top dose mostly 130 µM), inactives show top-dose activity change, negative = inhibition, most hits filed as inhibitors; 0.28% of 350,000 active; AID 485290; also: % is scaled to controls: 0 for no effect and ±100 for the full control effect; nearly all actives have a fitted effect of over 40% in size
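AlphaScreen read-out: signal falls as enzyme removes the 3' tyrosine-FITC from a 5'-biotinylated DNA oligo (15 nM, 5 min, RT). Enzyme was E. coli-made recombinant Tdp1 at 1 nM, exposed to compound for 15 min beforehand; beads 10 ug/ml, 10 min.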
ClpP mod: qHTS Assay for Activators of ClpP. purified B. subtilis ClpP, FRET peptide cleavage, 20 min. Potency, µM (doses to about 57.5 µM), inactives show at the top dose activity change, negative = active. 1.9% of 340,000 active. AID 651965, 2013; active = well fitted falling curve with a large enough effect; inconclusive = small, poorly fitted or top-dose-only effect; inactive = no such curve, though single readings can be large or run the other way; also: the source files actives as falling curves though it sought activators and does not explain the sign; nearly all actives have a fitted effect of over 65% in size
Target sequence (P80244 whole entry, looked up): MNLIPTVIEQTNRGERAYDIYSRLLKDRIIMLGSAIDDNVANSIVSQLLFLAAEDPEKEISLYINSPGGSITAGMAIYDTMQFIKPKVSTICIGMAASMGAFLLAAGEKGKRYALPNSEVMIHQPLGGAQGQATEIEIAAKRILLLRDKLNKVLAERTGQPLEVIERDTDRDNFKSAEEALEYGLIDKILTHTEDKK
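Purified B. subtilis ClpP, 10 microg/mL final in Tris/HCl pH8 with KCl, BSA, glycerol and Tween-20, cleaved an Abz/nitrotyrosine-quenched decapeptide. Fluorescence (ex 320, em 430) was read at 0 and 20 min at room temperature. Delta was normalized to 5.8 microM ADEP and DMSO/no-enzyme controls.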
TDP1 cell CPT: DT40-hTDP1 cell growth loss with CPT; chicken DT40 Tdp1-/-;hTDP1 cells + 20 nM CPT, ATP luminescence, 48 h; Potency, µM (top dose mostly 46.2 µM), for inactives: at the top dose activity change, negative = growth inhibition, most hits filed as inhibitors; 12% of 420,000 active; AID 686979; also: % is scaled to controls: 0 for no effect and ±100 for the full control effect; nearly all actives have a fitted effect of over 55% in size
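Chicken DT40 Tdp1-/- cells stably complemented with human TDP1 were seeded at 400 cells/well in medium containing 20 nM camptothecin, exposed to pin-transferred compounds, and grown at 37 °C for at least 48 hr. Viability was read as ATP luminescence.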
* marks the source's active call; other numbers are inactive results; ? = inconclusive; · = no result shown; [ ] = another dose, or the depositor's remark. Rows were chosen to be rich in hits. Some 17% of all compounds tested hit in one or more screens of this group. Unless noted, calls follow the shape of the dose curve; as a rule, active = well fitted curve in the direction sought with a large enough effect; inconclusive = small, poorly fitted or top-dose-only effect, or another doubt; inactive = no such curve, though single readings can be large; an effect the other way counts as inactive or inconclusive. Potency is read from the fitted curve at half-maximal effect.

SMILES	DT40 TDP1 no CPT	TDP1 inh	ClpP mod	TDP1 cell CPT
COC(=O)C1(Cc2cc(-c3ccc([N+](=O)[O-])cc3)no2)CCN(C(=O)OC(C)(C)C)CC1	21µM*	2%	2%	?
CC(C)(CC(=O)O)CC(=O)N1CCN(c2nc3cc(Cl)ccc3s2)CC1	-25%	·	-1%	-1%
CCN(CC)CCN(C(=O)CCS(=O)(=O)c1ccccc1)c1nc2c(C)cc(C)cc2s1	7.3µM*	4%	1%	16µM*
COc1ccccc1-c1ccnc(-n2ncc(C(=O)N(C)C(C)c3ccon3)c2C2CC2)n1 (configuration not stated)	-23%	·	·	-11%[9.04 µM]
O=C1NC(=O)/C(=C\c2ccccc2OCc2ccccc2)S1	-13%	1%	·	-2%
COc1cc(OC)c(OC)cc1/C=c1\[nH]c(=O)/c(=C/c2cc(OC)c(OC)cc2OC)[nH]c1=O	0.71µM*	·	3%	0.79µM*
Cc1ccc(NC(=O)c2ccc(F)c(S(=O)(=O)N3CCOCC3)c2)cc1F	?	1%	-1%	?
COc1ccc(CCNC(=O)c2ccc([N+](=O)[O-])cc2Cl)cc1OC	-1%	·	-1%	21%
CN(C)CCCN(C(=O)c1ccc2c(c1)CCCC2)c1nc2ccc(F)cc2s1	16µM*	7%	0%	21µM*
C[n+]1ccnc2cc(Cl)ccc21	0.71µM*	·	-7%	0.63µM*
Cc1cccc(C)c1N(CC(=O)NCc1ccc(F)cc1)C(=O)c1csnn1	-11%	2%	-1%	?
CCCNC(=O)CSc1c(CCC)cnc2c1c(=O)n(C)c(=O)n2C	-6%	3%	0%	0%
CCN(CC)c1ccc(/C=N\N2CCN(Cc3ccc(C)cc3)CC2)cc1	?	11%	·	0%
Cn1c(=O)c2c(nc(N3CCOCC3)n2C/C=C/c2ccccc2)n(C)c1=O	?	7%	·	?
Cc1cc(NC(=O)CSc2c3c(nc4ccccc24)CCC3)no1	?	5%	-2%	?
CN(C)CCCN(C(=O)c1cc(-c2cccs2)nc2ccccc12)c1nc2ccc(F)cc2s1	13µM*	5%	-16%	23µM*
O=C(Nc1ccccc1)c1cc(C2CCCN(C(=O)C/C=C/c3ccccc3)C2)on1 (configuration not stated)	21µM*	·	-1%	?
CCOC(=O)N1CCC(NC(=O)c2cc(C(=O)Nc3ccc(F)cc3F)ccc2CO)CC1	-24%	0%	0%	-25%
COc1ccc(NC(=O)C(c2ccccc2)N(C)C(=O)/C=C\c2ccc3c(c2)OCO3)cc1 (configuration not stated)	?	6%	4%	?
COc1ccc(Cn2c(CO)cnc2SCc2ccc(C)cc2)cc1	?	8%	0%	18µM*
COc1ccccc1CNC(=O)CCCN1C(=O)CCn2nc(-c3cn(C)c4ccccc34)cc21	?	4%	2%	?
CCCCCCCCN1C(=O)[C@H](CC(=O)N2CCN(C(=O)C3CC3)CC2)C[C@@]2(C(=O)OC)CC(C)(C)CC=C12	15µM*	·	1%	15µM*
CN(C)CCCCCCN(C)C	·	-5%	·	·
O=C(NC1CCC(O)CC1)c1ccc(-c2ccc(Cl)cc2)o1 (configuration not stated)	?	-6%	25µM*	?
NS(=O)(=O)c1ccc(CCNS(=O)(=O)c2cccc(C(=O)O)c2)cc1	1%	79µM*	-1%	1%
SMILES	DT40 TDP1 no CPT	TDP1 inh	ClpP mod	TDP1 cell CPT
COc1ccc(NC(=O)c2cc(S(=O)(=O)Nc3ccc(OC)cc3)cs2)cc1	29µM*	1%	0%	?
C[C@@]12C(=O)N(CC3CCCO3)CC(=O)N1[C@H]1c3cc(Cl)ccc3OC[C@@H]1[C@@H]2c1ccccc1 (some centres not stated)	15µM*	2%	0%	23µM*
CCOc1ccc(CNCc2ccccc2Cl)cc1	?	-4%	0%	16µM*
CC(=O)c1cccc(NC(=O)CCc2c(C)nc3nc(CN)nn3c2C)c1	-7%	3%	-6%	3%
O=C(CSc1ccccn1)Nc1ccc(NC(=O)CSc2ccccn2)cc1	5%	2%	0%	8%
CCn1c2nc(SCCN3CCOCC3)nnc2c2cc(C)cc(C)c21	?	·	1%	16µM*
COCCCn1c(SCC(=O)Nc2ccccc2OC)nc2c(sc3ccccc32)c1=O	26µM*	2%	0%	23µM*
CCc1cccc(C)c1NC(=O)CCOc1ccccc1	2%	·	1%	5%
CNc1ncnc2c1ncn2[C@@H]1O[C@H](CO)[C@H](O)[C@H]1O	·	-6%[56.1 µM]	·	·
COc1cc(/C=C2\SC(=Nc3ccccc3)N(CCc3c[nH]c4ccccc34)C2=O)ccc1OC(C)C(=O)O (configuration not stated)	?	0%	0%	?
CN(C)c1ncc2nc(-c3ccc(Cl)cc3)c(=O)n(C[C@H]3CCCO3)c2n1	16%	·	·	9%
O=C(C1CCCO1)N1CCN(c2c3c(nc4cc(-c5ccc(F)cc5)nn24)CCC3)CC1 (configuration not stated)	16µM*	2%	?	?
COCCCNC(=O)c1cc(-c2cccnc2)nc2ccc(S(=O)(=O)N3CCC(C)CC3)cc12	0%	-5%	-2%	-14%
CC(=O)c1c(C)[nH]c(C(=O)NCc2ccc(Cl)cc2)c1C	-28%	·	-5%	-24%
O=C1NC(c2ccccc2)N=C2Oc3ccccc3C=C12 (configuration not stated)	4.6µM*	·	11µM*	4.6µM*
CCNc1ccc(C(=O)OCC(=O)N(Cc2ccccc2)C(C)(C)C)cc1[N+](=O)[O-]	?	3%	1%	15µM*
O=C(c1ccccc1)C(O)c1ccccc1 (configuration not stated)	7%	1%	0%	15%
O=C(NCCCN1CCN(c2ccccc2F)CC1)c1ccc2nc(CCc3ccccc3)oc2c1	15µM*	3%	2%	21µM*
O=c1c2c(nc3cc(-c4ccc(F)cc4)[nH]n13)CCCC2	?	?	10µM*	?
O=C(/C=C\c1ccccc1OC(=O)c1ccccc1F)c1cc2ccccc2o1	15µM*	1%	-1%	8.2µM*
COc1ccc(Br)cc1/C=C/C(=O)Nc1c(C)cccc1C	23µM*	6%	-5%	?
COc1ccccc1NS(=O)(=O)c1cc(NC(=O)c2ccncc2)ccc1N1CCCC1	21µM*	0%	·	?
Cc1ccc(Cn2nnnc2CN2CCC(c3nc4ccc(Cl)cc4[nH]3)CC2)cc1	2.3µM*	5%	-2%	2.6µM*
CC(C)(C)OC(=O)n1cccc1/C=C1\c2ccccc2C(=O)N1c1ccccc1	?	·	-7%	21µM*

Screening data from PubChem BioAssay.
